Bioassay records as filed in PubChem.
An excerpt weighted towards active compounds, which were near 18% of everything screened.
Six1-Eya2 inh = qHTS Assay for Inhibitors of the Six1/Eya2 Interaction | Homeobox protein SIX1 (Homo sapiens) + Protein phosphatase EYA2 (Homo sapiens), … | AlphaScreen GST-Six1/His-Eya2 binding, biochemical; stronger effect = lower value | activity change, % (test concentration not listed) | 360,000 tested, 0.56% active | AID 651725, 2012; in the data active means activity change below about -65%; inconclusive means mostly about -30% to -63%
Target sequence (O00167 whole entry, looked up): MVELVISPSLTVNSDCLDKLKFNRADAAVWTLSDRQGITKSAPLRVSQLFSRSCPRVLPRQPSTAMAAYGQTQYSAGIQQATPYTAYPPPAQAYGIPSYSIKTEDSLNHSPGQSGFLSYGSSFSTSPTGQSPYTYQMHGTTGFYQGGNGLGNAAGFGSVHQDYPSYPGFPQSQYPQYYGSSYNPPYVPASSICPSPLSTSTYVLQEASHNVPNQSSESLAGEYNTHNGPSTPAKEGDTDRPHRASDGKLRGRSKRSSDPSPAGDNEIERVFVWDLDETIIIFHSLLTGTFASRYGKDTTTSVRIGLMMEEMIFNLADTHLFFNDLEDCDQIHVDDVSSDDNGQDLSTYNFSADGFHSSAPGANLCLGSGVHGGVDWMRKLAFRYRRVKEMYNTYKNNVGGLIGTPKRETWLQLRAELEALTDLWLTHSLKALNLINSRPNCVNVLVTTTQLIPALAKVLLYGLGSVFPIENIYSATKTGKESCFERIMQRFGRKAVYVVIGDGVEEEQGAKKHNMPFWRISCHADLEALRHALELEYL
Target sequence (Q15475 whole entry, looked up): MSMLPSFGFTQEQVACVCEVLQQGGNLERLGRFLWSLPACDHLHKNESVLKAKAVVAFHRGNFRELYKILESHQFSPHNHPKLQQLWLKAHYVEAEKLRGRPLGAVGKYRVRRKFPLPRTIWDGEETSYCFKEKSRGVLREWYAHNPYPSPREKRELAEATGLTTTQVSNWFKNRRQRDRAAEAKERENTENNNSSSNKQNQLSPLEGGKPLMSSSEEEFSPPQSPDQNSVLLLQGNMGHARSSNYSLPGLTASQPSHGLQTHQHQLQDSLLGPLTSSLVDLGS
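Six1/Eya2 binding was read as AlphaScreen signal after compounds were pinned into GST-Six1 plus His-tagged Eya2 (5X stock 250/500 nM) in pH 8.0 Tris/NaCl/TCEP buffer, beads added, then incubated 1 h, 37 C, dark.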
IL1B secr inh = qHTS for Inhibitors of Inflammasome Signaling: IL-1-beta AlphaLISA Primary Screen. THP-1 LPS/ATP IL-1B secretion, AlphaLISA, 16 h; stronger effect = lower value. activity change, % at 57.5 µM. 360,000 tested, 4.7% active. AID 743279, 2014; in the data active means activity change below about -50%; inconclusive means mostly about -30% to -49%
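Secreted IL-1B measured by AlphaLISA bead assay after 16 h compound exposure of THP-1 cells; compounds (final up to 57.5 uM) added 1 h before LPS (250 ng/mL) and ATP (1.25 mM) stimulation; lower signal means less secretion.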
CtBP-E1A inh = qHTS Assay for Inhibitors of the CtBP/E1A Interaction. AlphaScreen GST-E1A/His-CtBP binding, 1536-well; stronger effect = lower value. 340,000 tested, 0.49% active. activity change, % (concentration not given with the values); in the data active means activity change below about -65%; inconclusive means mostly about -30% to -63%
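Steps: dispense buffer (Tris pH 8.0, NaCl 300 mM, TCEP 1 mM, BSA, Tween 20); add 5X protein mix (GST-E1A, His-CtBP, 125 nM each); pin 23 nL compound; 2 h at 37 °C, dark; add 5X beads (50 ug/mL); 1 h; read.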
TDP1 cell CPT = qHTS for Inhibitors of human tyrosyl-DNA phosphodiesterase 1 (TDP1): qHTS in cells in presence of CPT; chicken DT40 Tdp1-/-;hTDP1 cells + 20 nM CPT, ATP luminescence, 48 h; Potency, µM (series often up to 46.2 µM), without a hit: at the highest dose activity change, negative = growth inhibition, actives largely listed as inhibitors; 420,000 tested, 12% active; AID 686979, 2013; further: potency means the concentration at half of the fitted maximal effect; nearly all actives have a fitted effect of over 55% in size
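Chicken DT40 Tdp1-/- cells complemented with human TDP1, 400 cells/well, exposed to compounds plus 20 nM camptothecin for at least 48 h at 37 C; viability read as ATP content by CellTiter-Glo luminescence.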
DT40 TDP1 no CPT = qHTS for Inhibitors of human tyrosyl-DNA phosphodiesterase 1 (TDP1): qHTS in cells in absence of CPT; DT40 Tdp1-/- hTDP1 cells, no CPT, ATP luminescence, 48 h; Potency, µM (top dose mostly 46.2 µM), for inactives: at the highest dose activity change, negative = growth inhibition, hits mostly inhibitors; 420,000 tested, 15% active; AID 686978, 2013; further: potency means the concentration at half of the fitted maximal effect; nearly all actives have a fitted effect of over 55% in size
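Growth of hTDP1-complemented DT40 Tdp1-knockout cells is measured by ATP luminescence after at least 48 hr compound exposure at 37 °C, with DMSO substituting for the 20 nM CPT used in the parallel screen.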
TDP1 inh = qHTS Assay for Inhibitors of Tyrosyl-DNA Phosphodiesterase (TDP1) | 350,000 tested, 0.28% active | AID 485290, 2010 | recombinant TDP1, AlphaScreen DNA substrate cleavage | Potency, µM (doses to about 130 µM), for the others: at the highest dose activity change, negative = inhibition, actives largely listed as inhibitors; further: potency means the concentration at half of the fitted maximal effect; nearly all actives have a fitted effect of over 40% in size
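Compounds were preincubated with Tdp1 (1 nM final) for 15 min at room temperature before substrate (15 nM final) started a 5 min reaction; beads (10 ug/ml final) were then added for 10 min before AlphaScreen detection.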
* hit, by the source's call; i = inactive; ? = inconclusive; / = no result given; [ ] = remark or other dose. Unless noted, the call rests on the fitted dose curve; in most records, active means well fitted curve in the direction sought with a large enough effect; inconclusive means small, poorly fitted or top-dose-only effect, or another doubt; inactive means no such curve, though single readings can be large; an effect the other way counts as inactive or inconclusive. On the % scale 0 is the no-effect control and ±100 the full control effect.

SMILES | Six1-Eya2 inh | IL1B secr inh | CtBP-E1A inh | TDP1 cell CPT | DT40 TDP1 no CPT | TDP1 inh
Cn1c(=O)c2cc(NC(=O)Cc3ccccc3F)ccc2n1C/C=C/c1ccccc1 | -16 | -18 | -7 | ? | ? | /
O=C(Nc1ccc(F)cc1F)Nc1csc2ccccc12 | 1 | -92* | -3 | ? | 23µM* | 1%
COc1cc(/C=N/NC(=S)NCCc2ccccc2)cc(OC)c1OC | -10 | 38 | -21 | 26µM* | 16µM* | /
CCN(CC)CCCNC(=O)c1cc(Nc2ccc(OC)cc2OC)nc2ccccc12 | -23 | -6 | / | ? | ? | /
COc1cc(/C=C2\C(=O)N(c3ccc(NC(C)=O)cc3)N=C2c2ccccc2)ccc1O | 2 | -19 | -1 | -16% | 7% | 8%
CCOc1cc(/C=C/C(=O)NCCc2ccc(S(N)(=O)=O)cc2)ccc1OCC(C)C | -4 | -9 | / | 13µM* | 8.2µM* | 2%
Cc1ccc(Cn2ccc(=O)c(OCc3c(Cl)cccc3Cl)c2C)cc1 | 2 | -59* | 0 | 18µM* | 15µM* | 1%
Cc1nn(-c2ccccc2)c(Cl)c1C(=O)N(C)CC(=O)Nc1cccc(F)c1 | -7 | -16 | 4 | ? | ? | 1%
O=C(CSc1nnc(-c2ccco2)n1Cc1ccccc1)OC1CCCCC1 | -16 | ? | ? | -29% | ? | 0%
C[C@@H]1CN([C@H](C)CO)C(=O)c2c(c3ccccc3n2C)-c2ccccc2CO[C@H]1CN(C)Cc1cccc(C(=O)O)c1 | 3 | -13 | 6 | -20% | -16% | /
CCOc1ccccc1Nc1sc(C(=O)c2ccccc2)c(N)c1C(=O)Nc1ccccc1 | / | / | / | 10µM* | 9.2µM* | 6%
Cc1ccc(S(=O)(=O)N2C[C@H]3[C@H]4C(=O)N(c5ccccc5)C(=O)[C@H]4C[C@H](OC(=O)Nc4c(C)noc4C)[C@@]3(O)C2)cc1 | 11 | -22 | 2 | -27% | ? | /
Cc1ccc(/C=C/c2nc3ccccc3[nH]2)cc1 | / | / | / | 10µM* | 13µM* | 5%
Cc1cccc(C)c1NC(=O)CN1CCC(Cc2ccccc2)CC1 | 6 | 18 | 2 | 21µM* | 13µM* | /
O=C1CN(C(=O)c2ccccc2F)C(c2ccccc2)c2cc(F)ccc2N1 (centres undefined) | -7 | 25 | -3 | -14% | -10% | /
CN(C)C(=O)c1cnc(Sc2ncc(C(F)(F)F)cc2Cl)n1C | 23 | 35 | 29 | 8.2µM* | 8.2µM* | 5%
COc1ccc(NS(=O)(=O)c2cc(Br)cc3c2N(C(C)=O)CC3)cc1 | 0 | 58 | -4 | 8.2µM* | 12µM* | 4%
CCCCn1c(/C=C/c2ccco2)nc2ccccc21 | -4 | 0 | 1 | 18µM* | ? | 0%
Cc1c(NS(=O)(=O)c2ccc(NC(=O)CCC(=O)O)cc2)c(=O)n(-c2ccccc2)n1C | -2 | -71* | -20 | -21% | 2% | /
O=C(N/N=C/c1ccc([N+](=O)[O-])s1)c1cccc(Br)c1 | -4 | 1 | -5 | 9.2µM* | 10µM* | -13%
COc1ccc(S(=O)(=O)N2CCC(C(=O)N3CCN(c4ccccc4OC)CC3)CC2)cc1 | 0 | -12 | 1 | ? | ? | 7%
Cc1ccc(S(=O)(=O)N2CCN(C(=O)COC(=O)Cc3ccc(Cl)cc3)CC2)c(C)c1 | -1 | 13 | / | ? | ? | 1%
COc1ccc(S(=O)(=O)c2c(O)c3ccc(C(=O)Nc4ccc(F)cc4)cc3[nH]c2=O)cc1 | ? | -2 | -24 | -22% | 18% | 1%
COc1ccc(CC(=O)Nc2nc(-c3ccccc3)c(C(C)=O)s2)cc1OC | -25 | ? | -8 | ? | ? | 11%[0.0935 µM]
CC(C)CCNc1nc(Nc2ccccc2)c2cnn(C)c2n1 | / | / | / | 23µM* | 23µM* | 9%
SMILES | Six1-Eya2 inh | IL1B secr inh | CtBP-E1A inh | TDP1 cell CPT | DT40 TDP1 no CPT | TDP1 inh
COc1ccc(OC)c(CNc2nc3ccccc3n2CCN2CCCCC2)c1 | -22 | -17 | -14 | ? | ? | 8%
CC(=O)Nc1cccc(NC(=O)CSc2nc(C3CC3)nc3ccccc23)c1 | -8 | -79* | -1 | 4.1µM* | 7.3µM* | /
O=C(COc1ccccc1/C=C\c1nc(O)c([N+](=O)[O-])c(=O)[nH]1)Nc1ccccc1 | -3 | 6 | 0 | 0% | 7% | 0%
O=C(Nc1ccccn1)c1ccc(Br)s1 | -8 | -64* | -1 | 1% | -17% | /
COc1cccc(-c2nnc(SC(C(=O)c3c[nH]c4ccccc34)c3ccccc3)n2C)c1 (centres undefined) | -10 | -27 | -4 | 23µM* | ? | 4%
O=P(Cc1ccccc1)(c1ccccc1)c1ccccc1 | -3 | 5 | -3 | ? | ? | 1%
Fc1ccc(N2C(=S)SC(=Nc3ccccc3)C2=Nc2ccccc2)cc1 | 0 | 0 | -4 | ? | ? | /
Cc1ccc2nc(C)cc(Nc3ccc([N+](=O)[O-])cc3)c2c1 | -2 | 15 | -7 | 1µM* | 0.92µM* | 5%
CC1CCc2c(sc(Nc3nc4c(F)cccc4s3)c2C(N)=O)C1 (centres undefined) | 1 | -78* | 7 | ? | 16µM* | 0%
S=C(c1ccc(N2CCCC2)c(Br)c1)N1CCCCC1 | ? | -14 | ? | 21µM* | 23µM* | 7%
COc1cc(C(=O)N/N=C/c2cn(Cc3ccccc3)c3ccccc23)ccc1O | -5 | i | -4 | ? | -21% | 8%[56.1 µM]
O=C(c1ccccc1NS(=O)(=O)c1ccc(Br)cc1)N1CCOCC1 | 1 | -53* | 11 | -6% | 2% | 3%
